PubChem BioAssay
Active and inactive are the calls of the source.

Assays:
Albumin (Bos taurus) = Albumin (Bos taurus) (UniProt P02769); assay: bovine serum albumin binders on microarray, profiling panel, artefact control for SMM control protein annotation, biochemical, small-molecule microarray, Alexa647 label, 635/667 nm fluorescence (AID 1118); settings: BSA-A647 binding, fluorescence 635 nm, higher = more signal;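 also: score merges 667 nm emission intensity and signal-to-noise per printed compound spot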
Chain of Albumin (Bos taurus) (P02769 whole entry, looked up): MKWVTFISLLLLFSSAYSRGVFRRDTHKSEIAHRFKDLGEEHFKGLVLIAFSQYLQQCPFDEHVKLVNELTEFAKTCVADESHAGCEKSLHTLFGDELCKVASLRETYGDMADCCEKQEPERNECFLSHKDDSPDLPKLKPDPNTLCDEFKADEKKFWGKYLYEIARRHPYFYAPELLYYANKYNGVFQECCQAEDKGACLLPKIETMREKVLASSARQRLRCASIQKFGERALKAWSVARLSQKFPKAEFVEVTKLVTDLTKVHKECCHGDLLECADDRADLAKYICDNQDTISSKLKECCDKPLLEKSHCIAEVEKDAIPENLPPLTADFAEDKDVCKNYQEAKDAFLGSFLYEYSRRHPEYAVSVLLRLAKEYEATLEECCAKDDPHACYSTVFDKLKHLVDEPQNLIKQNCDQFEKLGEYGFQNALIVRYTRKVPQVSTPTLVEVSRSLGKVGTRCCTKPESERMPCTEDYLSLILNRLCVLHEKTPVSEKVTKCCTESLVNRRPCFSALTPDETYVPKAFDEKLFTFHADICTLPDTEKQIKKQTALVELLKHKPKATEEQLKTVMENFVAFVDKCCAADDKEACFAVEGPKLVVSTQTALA

[1] = small-molecule microarray binders of probe aXIP, primary screen, biochemical, NeuroSMM set, 635/667 nm fluorescence (AID 1119); settings: higher = more signal, called active from +8 up or from −8 down;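 also: probe is the protein aXip251-270 applied at 1 µg/mL to compound-printed slides; binding of probe to printed compounds measured as 667 nm fluorescence plus signal to noise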
[2] = small-molecule binders of probe aNOTCH3, primary screen, biochemical, small-molecule microarray, 635/667 nm fluorescence (AID 1120); settings: higher = more signal;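 also: probe is a biotin-tagged antibody raised against NOTCH3 rather than NOTCH3 protein; score merges spot fluorescence near 667 nm with spot signal to noise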
[3] = small-molecule binders of probe aNOTCH2, primary screen, biochemical, small-molecule microarray, 635/667 nm fluorescence (AID 1121); settings: higher = more signal;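 also: score merges feature fluorescence read at 667 nm with its signal to noise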
[4] = target: Carbonic anhydrase 2 (Homo sapiens) (UniProt P00918); assay: CAII small-molecule binders, profiling panel, biochemical, small-molecule microarray, Alexa647-labelled CAII (AID 1122); settings: CAII-A647 binding fluorescence, higher = more signal
[5] = COS7 lysate on small-molecule microarray, probe aHis, 635 nm (AID 1123); settings: COS7 cell lysate, fluorescence, higher = more signal;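 also: z-score combines 667nm fluorescence intensity with signal-to-noise per printed compound spot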
[6] = compound binding in COS7 lysate, probe aLAP1, primary screen, cell lysate, small-molecule microarray (AID 1124); settings: probe aLAP1, fluorescence, higher = more signal;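 also: lysate comes from COS7 cells expressing LAP1 and is applied at 0.3 µg/mL; score merges spot fluorescence near 667 nm with signal-to-noise over triplicate slides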
Sam68 (KHDRBS1) = assay: Sam68 small-molecule binders, primary screen, biochemical, small-molecule microarray, 635 nm fluorescence (AID 1125); settings: small-molecule microarray binding, higher = more signal;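 also: score merges 667 nm channel intensity with signal to noise over triplicate slides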
[7] = tested on: Chordin-like protein 2 (CHRDL2); assay: CHRDL2 small-molecule binders, primary screen, biochemical, small-molecule microarray, 635 nm fluorescence (AID 1126); settings: small-molecule microarray binding, fluorescence 635 nm; higher = more signal;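 also: printed compound slides probed with Chrdl2 protein at 4 µg/mL for 1 h at 4 C; score merges 667 nm emission intensity with signal to noise over three replicate slides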
[8] = target: Concanavalin-A (Canavalia ensiformis) (UniProt P02866); assay: ConA small-molecule binders, primary screen, artefact control for SMM control protein annotation, biochemical, small-molecule microarray, Alexa647 label, 635 nm (AID 1127); settings: ConA-A647 binding fluorescence, higher = more signal;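 also: z combines 667 nm emission intensity with signal-to-noise across three replicate slides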
Chain of Concanavalin-A (Canavalia ensiformis) (P02866 whole entry, looked up): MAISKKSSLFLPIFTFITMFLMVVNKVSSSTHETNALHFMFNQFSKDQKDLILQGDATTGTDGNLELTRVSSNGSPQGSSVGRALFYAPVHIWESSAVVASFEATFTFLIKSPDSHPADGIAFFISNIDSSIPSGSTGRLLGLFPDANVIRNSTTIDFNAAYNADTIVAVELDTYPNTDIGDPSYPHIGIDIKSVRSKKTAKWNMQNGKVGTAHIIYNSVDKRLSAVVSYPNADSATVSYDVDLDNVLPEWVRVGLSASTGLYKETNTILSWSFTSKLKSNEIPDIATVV

[9] = anti-His antibody binders, primary screen, artefact control for SMM control protein annotation, biochemical, small-molecule microarray, 635 nm fluorescence (AID 1128); settings: anti-His Alexa647 antibody binding, higher = more signal;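 also: score merges feature fluorescence with signal-to-noise for each printed compound spot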
[10] = tested on: Human papillomavirus type 1a E7 protein (residues 1-88); assay: HPV1a E7 small-molecule binders, primary screen, biochemical, small-molecule microarray, residues 1-88, 635 nm (AID 1129); settings: small-molecule microarray binding, fluorescence 635 nm; higher = more signal
[11] = target: Focal adhesion kinase 1 (Homo sapiens) (UniProt Q05397); assay: small-molecule microarray binders of FAK, primary screen, biochemical, 635/667 nm fluorescence, BSA, DTT (AID 1130); settings: PTK2 binding, 635 nm fluorescence, higher = more signal;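 also: composite of spot emission at 667 nm and signal to noise over triplicate slides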
Chain of Focal adhesion kinase 1 (Homo sapiens) (Q05397 whole entry, looked up): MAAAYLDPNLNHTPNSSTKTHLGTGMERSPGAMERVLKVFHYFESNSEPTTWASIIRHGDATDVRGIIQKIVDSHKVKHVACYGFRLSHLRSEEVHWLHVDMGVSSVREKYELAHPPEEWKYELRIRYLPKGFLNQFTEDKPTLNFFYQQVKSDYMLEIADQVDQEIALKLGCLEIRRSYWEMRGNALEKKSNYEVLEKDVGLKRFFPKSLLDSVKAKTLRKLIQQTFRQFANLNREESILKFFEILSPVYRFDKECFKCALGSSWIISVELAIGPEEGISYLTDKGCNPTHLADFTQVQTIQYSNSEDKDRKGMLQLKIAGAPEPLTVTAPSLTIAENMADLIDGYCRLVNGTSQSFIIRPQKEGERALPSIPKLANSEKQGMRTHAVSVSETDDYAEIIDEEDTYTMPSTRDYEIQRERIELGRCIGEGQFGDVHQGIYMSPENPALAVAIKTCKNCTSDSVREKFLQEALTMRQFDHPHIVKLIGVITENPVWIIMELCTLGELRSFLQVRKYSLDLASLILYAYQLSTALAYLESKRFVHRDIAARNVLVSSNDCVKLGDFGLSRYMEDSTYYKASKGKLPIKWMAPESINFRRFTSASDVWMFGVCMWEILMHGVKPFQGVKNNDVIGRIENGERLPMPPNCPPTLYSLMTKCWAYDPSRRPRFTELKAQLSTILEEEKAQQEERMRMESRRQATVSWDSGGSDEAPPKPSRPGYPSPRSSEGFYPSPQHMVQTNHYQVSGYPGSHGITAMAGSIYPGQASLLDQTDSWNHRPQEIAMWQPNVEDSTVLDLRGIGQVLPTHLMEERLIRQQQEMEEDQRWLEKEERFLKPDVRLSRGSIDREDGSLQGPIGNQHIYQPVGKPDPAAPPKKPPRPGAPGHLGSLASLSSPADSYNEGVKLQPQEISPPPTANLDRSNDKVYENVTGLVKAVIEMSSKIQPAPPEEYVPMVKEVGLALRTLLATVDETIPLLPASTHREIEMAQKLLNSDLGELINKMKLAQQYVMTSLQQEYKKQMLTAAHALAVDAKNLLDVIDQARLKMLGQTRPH

[12] = tested on: Fibrinogen (Alexa647-labelled); assay: fibrinogen binders on compound microarrays, profiling panel, artefact control for SMM control-protein annotation, biochemical, small-molecule microarray, 635/667 nm fluorescence (AID 1131); settings: fibrinogen-A647 binding fluorescence, higher = more signal;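 also: z-score merges 667 nm fluorescence with per-spot signal-to-noise over triplicate slides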
[13] = target: Follistatin (Homo sapiens) (UniProt P19883); assay: follistatin binders on small-molecule microarrays, primary screen, biochemical, small-molecule microarray, 635/667 nm fluorescence (AID 1132); settings: FST binding, 635 nm fluorescence, higher = more signal
Chain of Follistatin (Homo sapiens) (P19883 whole entry, looked up): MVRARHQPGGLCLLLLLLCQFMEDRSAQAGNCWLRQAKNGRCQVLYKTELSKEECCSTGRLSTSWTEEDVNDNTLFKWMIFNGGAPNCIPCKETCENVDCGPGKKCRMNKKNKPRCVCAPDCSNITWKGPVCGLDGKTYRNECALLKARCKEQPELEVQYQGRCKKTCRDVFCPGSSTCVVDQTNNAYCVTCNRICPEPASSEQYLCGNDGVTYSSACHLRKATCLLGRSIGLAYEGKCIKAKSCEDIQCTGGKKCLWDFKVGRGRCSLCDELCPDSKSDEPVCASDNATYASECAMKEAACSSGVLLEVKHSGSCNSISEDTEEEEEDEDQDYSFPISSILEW

[14] = target: Fibroblast growth factor 2 (Homo sapiens) (UniProt P09038); assay: FGF2 binders on small-molecule microarrays, primary screen, biochemical, small-molecule microarray, 635/667 nm fluorescence (AID 1133); settings: small-molecule microarray binding, FGF2, fluorescence 635/667; higher = more signal
Chain of Fibroblast growth factor 2 (Homo sapiens) (P09038 whole entry, looked up): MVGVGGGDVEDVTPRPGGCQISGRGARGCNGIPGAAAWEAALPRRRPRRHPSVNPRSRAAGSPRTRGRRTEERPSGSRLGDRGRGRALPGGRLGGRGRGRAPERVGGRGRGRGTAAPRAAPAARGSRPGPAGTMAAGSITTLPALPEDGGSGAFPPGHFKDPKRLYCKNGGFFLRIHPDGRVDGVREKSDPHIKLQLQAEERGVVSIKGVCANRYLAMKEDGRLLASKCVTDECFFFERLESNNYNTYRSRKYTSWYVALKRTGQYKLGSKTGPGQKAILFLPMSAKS

[15] = mitochondrial membrane potential change in A549 cells, profiling panel, cell-based, JC-1 fluorescence, basal, 24 h, 100 nL (AID 1138); settings: higher = more signal;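 also: A549 lung adenocarcinoma cells under basal conditions with no added stimulus; test concentration not given here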
Lefty1 = Lefty1 binders on small-molecule microarrays, primary screen, biochemical, small-molecule microarray, 635/667 nm fluorescence (AID 1139); settings: small-molecule microarray binding, fluorescence 635/667; higher = more signal
[16] = tested on: wheat germ agglutinin (Triticum aestivum), Alexa647-labelled; assay: wheat germ agglutinin binders on compound microarrays, profiling panel, artefact control for SMM control-protein annotation, biochemical, small-molecule microarray, 635/667 nm fluorescence (AID 1140); settings: WGA-A647 binding, 635 nm fluorescence, higher = more signal;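 also: score merges 667 nm feature emission with signal to noise over triplicate slides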
[17] = target: Luciferin 4-monooxygenase (Photinus pyralis) (UniProt P08659); assay: firefly luciferase enzyme inhibitors, primary screen, biochemical, luminescence, purified enzyme, 2006 set (AID 1141); settings: SteadyGlo luminescence, 30 min, higher = more signal, called active from +8 up or from −8 down;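 also: cell-free assay with purified firefly luciferase at 100 ng per well in PBS; test concentration not given here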
Chain of Luciferin 4-monooxygenase (Photinus pyralis) (P08659 whole entry, looked up): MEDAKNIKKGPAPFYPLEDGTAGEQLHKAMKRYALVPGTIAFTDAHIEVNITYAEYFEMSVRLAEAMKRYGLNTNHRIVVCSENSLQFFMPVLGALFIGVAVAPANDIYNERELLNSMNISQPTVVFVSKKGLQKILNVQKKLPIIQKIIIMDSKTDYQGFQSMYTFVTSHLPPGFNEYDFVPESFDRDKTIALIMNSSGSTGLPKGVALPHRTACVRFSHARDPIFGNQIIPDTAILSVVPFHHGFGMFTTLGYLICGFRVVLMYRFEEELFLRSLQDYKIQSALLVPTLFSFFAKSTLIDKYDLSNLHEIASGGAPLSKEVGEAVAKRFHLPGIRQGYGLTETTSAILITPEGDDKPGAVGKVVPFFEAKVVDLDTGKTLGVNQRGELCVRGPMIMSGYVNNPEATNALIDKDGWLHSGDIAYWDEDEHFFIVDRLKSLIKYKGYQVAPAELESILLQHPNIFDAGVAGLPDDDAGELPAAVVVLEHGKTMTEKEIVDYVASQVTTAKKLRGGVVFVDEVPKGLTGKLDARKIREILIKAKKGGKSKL

Row | Compound | composite z-score (Albumin (Bos taurus)) | composite Z-score [1] | composite z-score [2] | composite z-score [3] | composite z-score [4] | composite z-score [5] | composite z-score [6] | composite z-score (Sam68 (KHDRBS1)) | composite z-score [7] | composite z-score [8] | composite z-score [9] | composite z-score [10] | composite z-score [11] | composite z-score [12] | composite z-score [13] | composite z-score [14] | z-score [15] | composite z-score (Lefty1) | composite z-score [16] | z-score [17]
1 | C=CC(=O)O[C@@H](Cc1ccccc1)[C@H]1C2C=CCCC=C2CN1Cc1cccc(Cl)c1 (stereo not given in full) | -0.421 | 0.565 (inactive) | -0.0057 | -0.112 | -0.794 | -0.323 | -0.454 | -2.7 | -0.605 | -0.965 | -0.0091 | -2.16 | -0.426 | -0.327 | -0.14 | -0.344 | 1.77 | -0.697 | -0.346 | -1.52 (inactive)
2 | COCCOC(=O)N1C(=O)[C@@]2(c3cc(C#CC4=CCCCC4)ccc31)[C@H](C(=O)NC[C@H](O)c1ccccc1)[C@H]1C(=O)O[C@H](c3ccccc3)[C@H](c3ccccc3)N1[C@@H]2c1ccc(OCCO)cc1 | 0.723 | -0.0384 (inactive) | 0.0739 | -0.0986 | 0.224 | 1.9 | -0.0647 | 1.3 | 0.629 | 1.12 | 0.577 | 1.2 | 0.221 | 0.955 | 1.35 | 1.22 | -1.73 | 1.08 | 0.971 | -0.526 (inactive)
3 | CCOC(=O)[C@H]1C/C=C/C[C@H](C(=O)OCC)C(=O)O[C@H]2[C@@H](OC)O[C@H](CO)[C@@H](OC(=O)Nc3ccc(Br)cc3)[C@@H]2OC1=O | 0.827 | 0.285 (inactive) | -0.122 | -0.0863 | 0.516 | 2.22 | 0.704 | 1.3 | -0.12 | 1.09 | 0.441 | 1.21 | 0.361 | 0.708 | 0.623 | 0.376 | -2.32 | 0.588 | 1.21 | -1.72 (inactive)
4 | C=CCOC(=O)[C@@H]1[C@H]2C(=O)O[C@H](c3ccccc3)[C@H](c3ccccc3)N2[C@H](c2ccc(OCCOC(=O)[C@H]3C[C@H]4C(=O)N5CCC[C@H]5C(=O)N4[C@H]3c3ccc(O)cc3)cc2)[C@@]12C(=O)Nc1ccccc12 | -0.876 | 0.223 (inactive) | -0.125 | -0.185 | 0.252 | 1.12 | 0.333 | 1.27 | 0.95 | 1.19 | 0.912 | 1.2 | 0.782 | 0.81 | 1.37 | 1.58 | -1.47 | 0.872 | 0.93 | -0.803 (inactive)
5 | CCCC=C(CCC)[C@@H](NS(=O)(=O)c1ccc(C(F)(F)F)cc1)c1ccc(-c2ccccc2)cc1 | 0.822 | -0.118 (inactive) | 0.305 | -0.0467 | 0.279 | 2.24 | 0.348 | 1.21 | -0.386 | 0.882 | 0.826 | 1.23 | 0.998 | 0.694 | 1.26 | -0.0729 | 1.89 | 0.565 | 1.2 | 2.63 (inactive)
6 | CCN1C(C)=C(C(=O)OC)[C@@H](c2ccccc2)N2C(=O)[C@](O)(C(=O)OC)[C@@H](c3ccccc3)C(C(=O)c3ccccc3)=C12 | 0.325 | 0.111 (inactive) | 0.541 | -0.112 | 0.401 | 0.915 | 0.629 | 0.723 | 0.309 | 0.352 | 0.0774 | 0.778 | 0.0079 | 0.983 | 0.411 | 0.411 | 1.58 | 0.717 | 0.593 | -1.2 (inactive)
7 | O=C1OCC=C[C@H]2OC34C=CCN(Cc5ccccc5)C(=O)[C@H]3N(CCO)C(=O)[C@@H]4[C@@H]12 (stereo not given in full) | 0.661 | 0.383 (inactive) | -0.248 | -0.177 | 0.824 | 0.666 | -0.0963 | -0.72 | -1.82 | -0.403 | -0.29 | -0.766 | -0.248 | -1.04 | -0.0764 | -1.24 | -0.0233 | 0.0323 | -0.0943 | -3.69 (inactive)
8 | CO[C@H]1COC(=O)[C@@H](C)COC(=O)[C@H](Cc2ccccc2)NC(=O)CC=C[C@H]1C | -0.73 | 0.0953 (inactive) | -0.208 | -0.223 | -0.315 | -0.557 | -0.399 | 0.294 | 1.48 | -0.268 | -1.35 | -0.0007 | -0.62 | 0.177 | 0.932 | 0.771 | 1.04 | 1.27 | -0.457 | -0.897 (inactive)
9 | O=C1O[C@H](c2ccccc2)[C@H](c2ccccc2)N2[C@H]1[C@@H](C(=O)NC[C@H](O)c1ccccc1)[C@]1(C(=O)Nc3ccc(C#CC4=CCCCC4)cc31)[C@H]2c1ccc(OCCO)cc1 | 0.534 | 0.318 (inactive) | 0.141 | -0.0741 | 0.522 | 0.864 | 0.402 | 1.31 | 0.424 | 1.11 | 0.879 | 1.19 | 0.73 | 0.874 | 1.2 | 0.527 | -1.76 | 1.26 | 0.944 | -1.4 (inactive)
10 | C=CCN1C(=O)[C@]2(O[C@H](CCn3cc(CCO)nn3)[C@@H]([Si](C)(C)c3ccc(OC)cc3)[C@@H]2C)c2cc(NC(=O)c3ccc(OC)cc3)ccc21 | 0.0645 | -0.624 (inactive) | 0.141 | -0.044 | 0.131 | 0.514 | -0.0812 | 1.3 | 0.782 | 1.08 | 0.94 | 1.14 | 0.611 | 0.708 | 1.35 | 1.2 | 2.37 | 1.01 | 0.816 | -2.28 (inactive)
11 | C=C(CCCC)/C(=C/C[C@H](OC(=O)c1ccncc1)c1cccc(OCCO)c1)c1cc(C(=O)OC)ccc1OC | -0.2 | -0.331 (inactive) | 0.074 | -0.131 | 0.0309 | 1.09 | -0.132 | 0.711 | 0.363 | 0.724 | 1.06 | 0.492 | -0.0622 | 0.723 | 0.852 | 1.59 | 0.397 | 1.17 | 0.311 | 0.34 (inactive)
